A short description of assay [1]: qHTS assay to identify small molecule agonists of the vitamin D receptor (VDR) signaling pathway - cell viability counter screen (AID 743224; active means well fitted curve in the direction sought with a large enough effect in the repeat runs; an effect the other way counts as inactive or inconclusive; further: nearly all actives have a fitted effect of over 50% in size; further: potency means the concentration at half of the fitted maximal effect). Summed up:
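VDR-bla cell line, quantitative HTS format; 16 h compound incubation (37C, 5% CO2); ATP-based CellTiter-Glo luminescence measured in the reporter assay wells.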

The nature of assay [2]: qHTS assay to identify small molecule agonists of the NFkB signaling pathway (AID 1159509; active means well fitted curve in the direction sought with a large enough effect in the signal ratio in the repeat runs, not every such curve was filed as active; the % refers to the signal ratio; further: series mostly up to about 61 µM). Summed up:
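After overnight attachment, reporter cells received test compounds, DMSO or positive controls and were incubated 5 hr at 37 C. FRET substrate was then added for 1.5 hr at room temperature before dual-emission fluorescence reading.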
A general note: qHTS replaces the single test concentration by a dilution series.

The nature of assay [3]: qHTS assay to identify small molecule agonists of the NFkB signaling pathway - cell viability counter screen (AID 1159515). Further: series mostly up to about 61 µM; nearly all actives have a fitted effect of over 55% in size. Summed up:
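Viability in NFkB-bla ME-180 cells was measured by CellTiter-Glo luminescence, 30 min room temperature, in wells already treated 5 hr with compounds and read for reporter FRET.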

The nature of assay [4]: qHTS assay to identify small molecule agonists of the endoplasmic reticulum stress response signaling pathway (AID 1159516; active means well fitted activation curve with a large enough effect in the signal ratio in the repeat runs, not every such curve was filed as active; the % refers to the signal ratio). In a few lines: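 ER stress element reporter (bla) in HeLa. 1,500 cells/well, overnight attachment; 5 hr compound; 2 hr RT substrate; dual-emission fluorescence.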
Assay [5] can be described thus: qHTS assay to identify small molecule agonists of the endoplasmic reticulum stress response signaling pathway - cell viability counter screen (AID 1159517).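 Further: HeLa cells carrying an ER stress response element beta-lactamase reporter; series mostly up to about 61 µM; nearly all actives have a fitted effect of over 50% in size.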 In a few lines:
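Cells, HeLa ESRE-bla; density, 1,500/well; dosing, 5 hr at 37 C, 5% CO2; readout, CellTiter-Glo luminescence after 30 min RT.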

Assay [6] can be described thus: qHTS assay to identify small molecule antagonists of the retinoid-related orphan receptor gamma (ROR-gamma) signaling pathway - cell viability counter screen (AID 1159520; active means well fitted curve in the direction sought with a large enough effect in the repeat runs; an effect the other way counts as inactive or inconclusive; further: nearly all actives have a fitted effect of over 50% in size). In a few lines: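 Cytotoxicity was read from cellular ATP (CellTiter-Glo luminescence) after 16 hr at 37 C with 1 uM doxycycline induction. The inducer was added 2 hr after compound transfer to Tet-on ROR gamma CHO cells.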

Assay [7] in a line: qHTS assay to identify small molecule agonists of the AP-1 signaling pathway (AID 1159526).
Assay [8] in a line: qHTS assay to identify small molecule antagonists of the vitamin D receptor (VDR) signaling pathway - cell viability counter screen (AID 743225; active means well fitted curve in the direction sought with a large enough effect in the repeat runs; an effect the other way counts as inactive or inconclusive; further: nearly all actives have a fitted effect of over 50% in size; further: potency means the concentration at half of the fitted maximal effect). Summed up: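 In this counter screen, VDR-bla HEK 293T cells receive test compound plus 3 nM final calcitriol for 16 h at 37C. Room-temperature steps of 2 h with the beta-lactamase substrate, then 30 min with CellTiter-Glo, precede the luminescence read.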

Assay [9] deals with Nuclear receptor ROR-gamma (Homo sapiens) (UniProt P51449). As to the kind of experiment: qHTS assay to identify small molecule antagonists of the retinoid-related orphan receptor gamma (ROR-gamma) signaling pathway (AID 1159521; active means well fitted curve in the direction sought with a large enough effect in the repeat runs; an effect the other way counts as inactive or inconclusive; further: nearly all actives have a fitted effect of over 50% in size; further: potency means the concentration at half of the fitted maximal effect). Summed up: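 Screening format: cell-based luciferase reporter in CHO cells with doxycycline-inducible RORγ. Compound pre-exposure lasts 2 h, doxycycline is 1 uM final, induction runs 16 h at 37 C, and ONE-Glo luminescence is read.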

Assay [10] in a line: qHTS assay to identify small molecule agonists of the AP-1 signaling pathway - cell viability counter screen (AID 1159525). Further: nearly all actives have a fitted effect of over 55% in size. In a few lines:
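Luminescent ATP readout (Cell Titer Glo, 30 min RT), normalised to DMSO and tetra n-octyl ammonium bromide controls. Cells were ME-180 AP-1-bla in 0.5% dialyzed FBS Opti-MEM, with a 5 h, 37 °C compound exposure.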

Inconclusive results are not listed. The source made the active and inactive calls. Unless noted, the call rests on the fitted dose curve.

With `ClCc1cccc(Cl)c1`, the Potency entry in [1], in assay [3], in assay [5] and in assay [6] was “inactive” each time. Besides, the result in [2], in assay [4] and in assay [7] was inactive.

For the compound `CC(=O)CCC(C)=O`, the Potency entry in assay [1], in [8], in [3], in [6], in [9] and in [10] was “inactive” throughout. Further, the call in assay [2], in [4] and in assay [7] was inactive.

As to `CCCCCCCCOC(=O)c1ccc(C(=O)OCCCCCCCC)c(C(=O)OCCCCCCCC)c1`, the Potency entry in [1], in [3], in assay [5] and in assay [6] was “inactive” throughout. Moreover, the compound was called inactive in assay [2], in assay [4] and in [7].

`CCCCN=C=O`: the Potency result in assay [1], in assay [8], in [3], in [6], in [9] and in [10] was “inactive” in each case. Further, the compound was classed as inactive in assay [2], in [4] and in assay [7].

On to `CCOS(C)(=O)=O`, for which the Potency entry in assay [1], in [8], in assay [3], in [5], in assay [6] and in assay [10] was “inactive” each time. For the same compound, the outcome in assay [2], in assay [4] and in [7] was inactive.

Take `COP(=S)(OC)Oc1ccc([N+](=O)[O-])cc1Cl`: the Potency result in [1], in assay [3], in assay [6] and in assay [10] was “inactive” each time. The result in assay [2], in assay [4] and in assay [7] was inactive. The Potency in [9] is 43.3 µM (active).

`CCOP(=S)(Oc1ccc([N+](=O)[O-])cc1)c1ccccc1` (stereo unspecified): the Potency entry in assay [1], in assay [8], in [3], in assay [5], in assay [6] and in assay [10] was “inactive” each time. The call in assay [2], in assay [4] and in [7] was inactive.

As for `O=C(N[C@H](c1ccccc1)[C@@H]1CN2CCC1CC2)c1c(Cl)ccc(C(F)(F)F)c1Cl`, the Potency entry in assay [8], in assay [3], in assay [5] and in [10] was “inactive” throughout. For the same compound, the compound was called inactive in assay [2] and in assay [4].

Regarding `O=C1CN=C(c2ccccc2)c2cc(Cl)ccc2N1CC1CC1`, the Potency entry in assay [1], in [3], in assay [6], in assay [9] and in assay [10] was “inactive” each time. For the same compound, the compound was classed as inactive in assay [2], in assay [4] and in assay [7].

In the case of `Cc1ccccc1C(=O)Nc1cccc(OC(C)C)c1`, the Potency result in assay [1], in assay [3], in assay [5] and in assay [6] was “inactive” throughout. Also, the compound was classed as inactive in [2], in assay [4] and in [7].

Regarding `O=C(Nc1ccccc1)Nc1ccnc(Cl)c1`, the outcome in [2] and in assay [4] was inactive. The Potency result in [3] and in [5] was “inactive” in each case.

Consider `C[C@]12CC[C@H]3[C@@H](CCC4=CC(=O)CC[C@@H]43)[C@@H]1CC[C@@H]2OC(=O)CCC1CCCCC1`, for which the Potency result in assay [1], in assay [8], in assay [3], in assay [5] and in assay [10] was “inactive” throughout. In addition, the compound was classed as inactive in [2], in [4] and in assay [7].

Turning to `CCO[C@H]1O[C@@H]2OC3(C)CC[C@H]4[C@H](C)CC[C@@H]([C@H]1C)[C@@]24OO3`, the Potency result in assay [1], in assay [8], in assay [3], in assay [5], in [6] and in [10] was “inactive” throughout. Also, the compound was classed as inactive in assay [2] and in assay [4].

With `CCCCNP(N)(N)=S`, the Potency entry in assay [1], in assay [8], in assay [3], in assay [5], in assay [6] and in assay [10] was “inactive” each time. For the same compound, the result in assay [2] and in [4] was inactive.

With `CC[C@H]1C[C@H]2[C@@H]3CCC4=CC(=O)CC[C@@H]4[C@H]3CC[C@]2(C)[C@H]1O`, the Potency entry in assay [1], in [3], in assay [5] and in assay [10] was “inactive” each time. For the same compound, the compound was classed as inactive in assay [2] and in assay [4].

Turning to `CCCCC(O)(Cn1cncn1)c1ccc(Cl)cc1Cl` (stereo unspecified), the figures for the Potency in assay [1], in assay [8] and in assay [9] were 48.9 µM (active), 54.9 µM (active) and 54.4 µM (active), respectively. Besides, the compound was classed as inactive in assay [2] and in [4]. Further, the Potency result in assay [3] and in [5] was “inactive” each time.

Turning to `COc1nn(CSP(=S)(OC)OC)c(=O)s1`, the outcome in assay [2] was inactive.

For the compound `COC(=O)c1cncn1C(C)c1ccccc1` (stereo unspecified), the Potency result in assay [1], in [3], in assay [6], in assay [9] and in [10] was “inactive” each time. In addition, the compound was called inactive in assay [2], in assay [4] and in assay [7].

`CCOc1nc(F)cc2nc(S(=O)(=O)Nc3c(Cl)cccc3Cl)nn12`: the Potency result in assay [1], in assay [8], in assay [3], in [5], in [6] and in assay [10] was “inactive” in each case. Also, the compound was called inactive in assay [2], in assay [4] and in [7].

In the case of `N#Cc1ccc(Cl)cc1`, the Potency entry in assay [1], in [8], in assay [3], in assay [5], in [9] and in assay [10] was “inactive” in each case. The compound was classed as inactive in assay [2], in [4] and in [7].

In the case of `O=C1C(Cl)C(CCl)CN1c1cccc(C(F)(F)F)c1` (stereo unspecified), the Potency entry in assay [1], in assay [8], in [3], in assay [5] and in assay [6] was “inactive” each time. Further, the outcome in [2], in assay [4] and in assay [7] was inactive.

With `Nc1ccc([N+](=O)[O-])cc1[N+](=O)[O-]`, the Potency result in assay [1], in assay [3], in assay [5] and in [10] was “inactive” throughout. The compound was called inactive in [2], in assay [4] and in assay [7].

`ClCCCCBr`: the Potency result in [1], in assay [8], in assay [3], in [6], in assay [9] and in assay [10] was “inactive” throughout. For the same compound, the result in assay [2], in [4] and in assay [7] was inactive.

As to `Clc1ccc(C2(Cn3cncn3)CC(Br)CO2)c(Cl)c1` (stereo unspecified), the Potency result in assay [1], in assay [8], in assay [3], in assay [5], in assay [6] and in assay [10] was “inactive” in each case. For the same compound, the compound was called inactive in [2], in assay [4] and in assay [7].

In the case of `CC(C)O.CC(C)O.OCCN(CCO)CCO.OCCN(CCO)CCO.[Ti]`, the Potency result in [1], in assay [3], in assay [5], in assay [6] and in assay [10] was “inactive” each time. Besides, the compound was classed as inactive in assay [2] and in [4].

Take `O=C(NC(=O)c1c(F)cccc1F)Nc1cc(Cl)c(Oc2ncc(C(F)(F)F)cc2Cl)c(Cl)c1`: the compound was classed as inactive in assay [2] and in assay [4]. Besides, the Potency entry in assay [3], in [5] and in assay [10] was “inactive” each time. For the same compound, the Potency in assay [9] is 20.8 µM (active).

Consider `Cl/C=C\C[N+]12CN3CN(CN(C3)C1)C2`, for which the Potency entry in assay [1], in assay [3], in [5], in assay [9] and in [10] was “inactive” throughout. The compound was called inactive in assay [2], in [4] and in [7].

On to `CC(=O)[C@H]1CC[C@H]2[C@@H]3CC[C@H]4C[C@](C)(O)CC[C@]4(C)[C@H]3CC[C@]12C`, for which the Potency result in assay [1], in [3], in assay [5], in [6] and in [10] was “inactive” throughout. The call in assay [2] and in assay [4] was inactive.

`CN(N=O)c1ccc([N+](=O)[O-])cc1`: the Potency entry in assay [1], in [3], in assay [6], in [9] and in assay [10] was “inactive” in each case. For the same compound, the outcome in assay [2], in assay [4] and in assay [7] was inactive.
